Publication PMC7862700, “An all-to-all approach to the identification of sequence-specific readers for epigenetic DNA modifications on cytosine”

How the values were obtained:
Experiment in all cases: DAPPL (digital affinity profiling via proximity ligation, sequencing); 10 mM Tris-HCl pH 7.5, 50 mM NaCl, 1 mM DTT, 4% glycerol, room temperature, 30 min; GST-TFs on glutathione beads, 16-mer random dsDNA library, 0.1% formaldehyde crosslink after washing; high values mean tight binding
Conditions in all cases: protein: recombinant; tags: N-terminal GST; dsDNA, one strand shown
ELK1 = molecular target: T1, ELK1 (Homo sapiens, UniProt P19419 1-428)
T1 sequence: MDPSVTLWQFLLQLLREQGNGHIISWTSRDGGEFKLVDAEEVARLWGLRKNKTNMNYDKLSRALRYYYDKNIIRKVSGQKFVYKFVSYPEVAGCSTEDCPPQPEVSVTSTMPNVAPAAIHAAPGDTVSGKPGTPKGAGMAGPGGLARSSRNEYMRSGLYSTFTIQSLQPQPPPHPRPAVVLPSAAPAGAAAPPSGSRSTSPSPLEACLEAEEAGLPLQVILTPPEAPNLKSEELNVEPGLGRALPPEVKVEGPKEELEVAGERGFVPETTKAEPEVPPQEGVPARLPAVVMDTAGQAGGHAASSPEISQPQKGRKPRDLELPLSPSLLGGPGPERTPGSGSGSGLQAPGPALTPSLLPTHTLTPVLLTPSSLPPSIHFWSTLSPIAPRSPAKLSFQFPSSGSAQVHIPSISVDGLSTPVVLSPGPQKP
In short: (§1)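 Human transcription factors were made in yeast as GST fusions, captured on glutathione beads and barcoded with DNA. With a tag-only sample included, the pool was incubated with 200 nmole of a random double-stranded 16-mer DNA library in Tris/NaCl/DTT/glycerol buffer at room temperature for 30 min, then crosslinked with 0.1% formaldehyde after washing, ligated by proximity, amplified and sequenced. For binding signal, each hexamer's read frequency for a factor is divided by its frequency for the tag-only sample.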

ELF1 = ELF1 (Homo sapiens, UniProt P32519 1-619)
In short: as §1

SPIB = SPIB (Homo sapiens, UniProt Q01892 1-262)
In short: as §1

ELK3 = molecular target: T2, ELK3 (Homo sapiens, UniProt P41970 1-407)
T2 sequence: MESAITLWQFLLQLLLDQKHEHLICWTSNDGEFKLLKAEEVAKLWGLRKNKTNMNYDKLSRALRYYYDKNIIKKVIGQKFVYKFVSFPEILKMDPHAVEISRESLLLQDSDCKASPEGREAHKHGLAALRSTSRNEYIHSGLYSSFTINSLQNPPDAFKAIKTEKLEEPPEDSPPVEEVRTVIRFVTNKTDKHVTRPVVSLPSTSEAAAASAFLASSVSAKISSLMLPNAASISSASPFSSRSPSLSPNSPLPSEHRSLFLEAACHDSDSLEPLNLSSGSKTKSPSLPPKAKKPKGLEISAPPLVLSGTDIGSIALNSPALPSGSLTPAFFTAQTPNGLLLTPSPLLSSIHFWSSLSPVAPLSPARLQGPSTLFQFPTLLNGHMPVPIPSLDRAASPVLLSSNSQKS
In short: as §1

SPIC = molecular target: T3, SPIC (Homo sapiens, UniProt Q8N5J4 1-248)
T3 sequence: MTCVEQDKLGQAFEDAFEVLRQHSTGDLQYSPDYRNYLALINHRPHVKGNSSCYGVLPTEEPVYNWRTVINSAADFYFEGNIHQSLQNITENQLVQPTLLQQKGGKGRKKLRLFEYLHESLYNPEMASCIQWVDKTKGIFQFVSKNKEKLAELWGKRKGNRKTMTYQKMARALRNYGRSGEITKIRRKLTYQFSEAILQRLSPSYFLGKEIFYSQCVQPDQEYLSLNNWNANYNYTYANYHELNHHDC
In short: as §1

ELF4 = ELF4 (Homo sapiens, UniProt Q99607 1-663)
In short: as §1

ELK4 = molecular target: T4, ELK4 (Homo sapiens, UniProt P28324-2 1-405)
T4 sequence: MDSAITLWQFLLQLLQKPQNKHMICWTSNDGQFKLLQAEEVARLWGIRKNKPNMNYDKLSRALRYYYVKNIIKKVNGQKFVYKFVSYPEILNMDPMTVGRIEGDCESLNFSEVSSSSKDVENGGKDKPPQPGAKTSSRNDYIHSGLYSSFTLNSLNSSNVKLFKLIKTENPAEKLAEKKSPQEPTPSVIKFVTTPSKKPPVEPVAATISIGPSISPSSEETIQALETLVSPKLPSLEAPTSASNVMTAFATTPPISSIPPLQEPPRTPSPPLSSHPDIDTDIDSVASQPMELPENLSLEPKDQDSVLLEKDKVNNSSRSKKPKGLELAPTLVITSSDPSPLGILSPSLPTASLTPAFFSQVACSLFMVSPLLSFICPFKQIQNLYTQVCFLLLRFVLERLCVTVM
In short: as §1

ELF3 = molecular target: T5, ELF3 (Homo sapiens, UniProt P78545 1-371)
T5 sequence: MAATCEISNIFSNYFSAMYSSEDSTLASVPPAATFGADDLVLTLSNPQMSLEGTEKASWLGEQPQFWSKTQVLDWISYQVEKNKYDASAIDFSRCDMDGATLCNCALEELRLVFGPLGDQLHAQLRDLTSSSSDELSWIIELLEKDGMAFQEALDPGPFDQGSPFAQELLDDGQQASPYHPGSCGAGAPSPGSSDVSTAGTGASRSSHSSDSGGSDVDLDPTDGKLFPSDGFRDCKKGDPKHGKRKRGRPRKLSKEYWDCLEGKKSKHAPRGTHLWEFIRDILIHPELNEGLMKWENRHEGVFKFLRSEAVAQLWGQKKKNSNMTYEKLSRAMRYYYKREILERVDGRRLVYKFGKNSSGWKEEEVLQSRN
In short: as §1

ERF = molecular target: T6, ERF (Homo sapiens, UniProt P50548 1-548)
T6 sequence: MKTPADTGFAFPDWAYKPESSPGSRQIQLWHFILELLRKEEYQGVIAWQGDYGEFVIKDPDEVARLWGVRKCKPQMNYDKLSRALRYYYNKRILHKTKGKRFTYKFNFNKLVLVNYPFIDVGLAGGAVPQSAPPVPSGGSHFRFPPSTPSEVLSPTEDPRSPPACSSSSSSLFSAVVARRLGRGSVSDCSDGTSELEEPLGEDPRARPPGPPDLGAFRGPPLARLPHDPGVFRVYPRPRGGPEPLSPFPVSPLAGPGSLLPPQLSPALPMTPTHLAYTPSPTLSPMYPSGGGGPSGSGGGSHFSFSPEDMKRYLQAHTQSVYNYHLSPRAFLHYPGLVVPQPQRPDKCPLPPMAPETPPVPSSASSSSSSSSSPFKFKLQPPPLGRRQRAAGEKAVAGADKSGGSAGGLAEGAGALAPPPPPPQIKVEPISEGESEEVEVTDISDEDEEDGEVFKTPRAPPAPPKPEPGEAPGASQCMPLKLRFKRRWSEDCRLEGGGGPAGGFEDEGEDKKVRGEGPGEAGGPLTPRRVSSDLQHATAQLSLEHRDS
In short: as §1

ETV3L = molecular target: T7, ETV3L (Homo sapiens, UniProt Q6ZN32 1-361)
T7 sequence: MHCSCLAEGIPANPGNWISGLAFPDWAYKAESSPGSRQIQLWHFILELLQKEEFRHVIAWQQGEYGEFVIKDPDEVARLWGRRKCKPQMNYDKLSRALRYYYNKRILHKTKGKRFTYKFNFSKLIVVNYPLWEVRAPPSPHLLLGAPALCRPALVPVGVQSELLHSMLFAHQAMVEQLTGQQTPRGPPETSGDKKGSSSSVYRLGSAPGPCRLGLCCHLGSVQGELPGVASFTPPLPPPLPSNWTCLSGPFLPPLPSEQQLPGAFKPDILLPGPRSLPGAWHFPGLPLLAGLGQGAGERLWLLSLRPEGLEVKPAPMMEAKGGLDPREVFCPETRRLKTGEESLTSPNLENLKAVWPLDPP
In short: as §1

ETS2 = molecular target: T8, ETS2 (Homo sapiens, UniProt P15036 1-469)
T8 sequence: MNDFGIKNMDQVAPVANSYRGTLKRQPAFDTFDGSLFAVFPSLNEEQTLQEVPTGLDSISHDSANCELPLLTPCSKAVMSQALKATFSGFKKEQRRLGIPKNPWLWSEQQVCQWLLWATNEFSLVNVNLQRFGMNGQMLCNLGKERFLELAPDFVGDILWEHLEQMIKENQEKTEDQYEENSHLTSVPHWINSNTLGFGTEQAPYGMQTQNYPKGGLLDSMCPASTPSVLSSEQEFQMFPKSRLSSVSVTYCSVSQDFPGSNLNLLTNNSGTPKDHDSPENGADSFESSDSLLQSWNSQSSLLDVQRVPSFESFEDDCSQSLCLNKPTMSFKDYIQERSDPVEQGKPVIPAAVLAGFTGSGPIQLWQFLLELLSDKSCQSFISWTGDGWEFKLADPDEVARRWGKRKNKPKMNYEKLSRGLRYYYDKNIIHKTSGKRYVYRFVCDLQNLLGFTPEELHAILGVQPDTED
In short: as §1

SPDEF = molecular target: T9, SPDEF (Homo sapiens, UniProt O95238 1-335)
T9 sequence: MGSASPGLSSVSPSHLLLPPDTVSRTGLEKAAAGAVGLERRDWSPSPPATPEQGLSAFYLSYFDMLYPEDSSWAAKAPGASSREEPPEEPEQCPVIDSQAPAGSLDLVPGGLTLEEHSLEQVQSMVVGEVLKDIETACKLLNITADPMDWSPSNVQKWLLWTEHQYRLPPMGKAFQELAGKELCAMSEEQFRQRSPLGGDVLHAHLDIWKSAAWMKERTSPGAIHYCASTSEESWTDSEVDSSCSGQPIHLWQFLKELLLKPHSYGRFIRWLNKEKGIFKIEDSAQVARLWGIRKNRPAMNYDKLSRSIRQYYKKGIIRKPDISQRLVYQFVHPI
In short: as §1

ETV7 = molecular target: T10, ETV7 (Homo sapiens, UniProt Q9Y603 1-341)
T10 sequence: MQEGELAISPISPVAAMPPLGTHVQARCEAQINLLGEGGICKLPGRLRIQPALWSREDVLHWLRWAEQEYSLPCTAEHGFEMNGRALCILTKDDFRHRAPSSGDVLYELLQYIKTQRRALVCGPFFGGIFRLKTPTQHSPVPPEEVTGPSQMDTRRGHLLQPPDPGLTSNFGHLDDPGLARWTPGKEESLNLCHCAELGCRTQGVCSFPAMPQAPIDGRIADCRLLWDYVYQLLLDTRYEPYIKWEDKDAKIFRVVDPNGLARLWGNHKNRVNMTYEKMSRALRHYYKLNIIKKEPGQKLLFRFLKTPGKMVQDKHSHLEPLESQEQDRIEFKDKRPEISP
In short: as §1

ETV3 = molecular target: T11, ETV3 (Homo sapiens, UniProt P41162-2 1-143)
T11 sequence: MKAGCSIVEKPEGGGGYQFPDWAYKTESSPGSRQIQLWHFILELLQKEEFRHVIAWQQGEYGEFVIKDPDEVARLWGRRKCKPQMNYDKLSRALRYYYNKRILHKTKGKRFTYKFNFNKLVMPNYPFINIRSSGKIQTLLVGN
In short: as §1

Sequence of SPIB (Q01892 whole entry): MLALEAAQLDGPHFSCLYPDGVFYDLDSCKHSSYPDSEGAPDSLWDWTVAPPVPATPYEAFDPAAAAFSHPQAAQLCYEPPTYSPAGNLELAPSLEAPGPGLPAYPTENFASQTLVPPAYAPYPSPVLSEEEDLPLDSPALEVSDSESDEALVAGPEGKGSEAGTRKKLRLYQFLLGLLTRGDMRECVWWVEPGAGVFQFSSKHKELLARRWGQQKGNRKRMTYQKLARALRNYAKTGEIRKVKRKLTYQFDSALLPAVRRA
Sequence of ELF4 (Q99607 whole entry): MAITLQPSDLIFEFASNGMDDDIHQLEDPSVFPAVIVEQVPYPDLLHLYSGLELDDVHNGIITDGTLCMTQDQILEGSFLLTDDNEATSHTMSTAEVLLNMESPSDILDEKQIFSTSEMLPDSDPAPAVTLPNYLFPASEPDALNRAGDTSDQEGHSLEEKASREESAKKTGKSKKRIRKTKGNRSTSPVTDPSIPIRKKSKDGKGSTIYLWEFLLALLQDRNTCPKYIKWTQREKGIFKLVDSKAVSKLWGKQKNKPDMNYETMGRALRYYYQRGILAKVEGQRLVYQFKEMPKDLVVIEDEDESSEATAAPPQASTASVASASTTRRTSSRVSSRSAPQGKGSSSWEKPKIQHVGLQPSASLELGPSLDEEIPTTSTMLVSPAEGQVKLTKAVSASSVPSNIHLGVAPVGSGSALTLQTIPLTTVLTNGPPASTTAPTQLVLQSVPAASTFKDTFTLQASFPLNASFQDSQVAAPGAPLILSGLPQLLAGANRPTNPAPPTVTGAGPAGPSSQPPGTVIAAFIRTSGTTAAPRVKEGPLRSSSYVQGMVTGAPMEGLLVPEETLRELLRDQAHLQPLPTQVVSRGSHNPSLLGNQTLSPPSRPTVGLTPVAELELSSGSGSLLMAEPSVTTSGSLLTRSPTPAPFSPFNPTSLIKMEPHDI
Sequence of ELF1 (P32519 whole entry): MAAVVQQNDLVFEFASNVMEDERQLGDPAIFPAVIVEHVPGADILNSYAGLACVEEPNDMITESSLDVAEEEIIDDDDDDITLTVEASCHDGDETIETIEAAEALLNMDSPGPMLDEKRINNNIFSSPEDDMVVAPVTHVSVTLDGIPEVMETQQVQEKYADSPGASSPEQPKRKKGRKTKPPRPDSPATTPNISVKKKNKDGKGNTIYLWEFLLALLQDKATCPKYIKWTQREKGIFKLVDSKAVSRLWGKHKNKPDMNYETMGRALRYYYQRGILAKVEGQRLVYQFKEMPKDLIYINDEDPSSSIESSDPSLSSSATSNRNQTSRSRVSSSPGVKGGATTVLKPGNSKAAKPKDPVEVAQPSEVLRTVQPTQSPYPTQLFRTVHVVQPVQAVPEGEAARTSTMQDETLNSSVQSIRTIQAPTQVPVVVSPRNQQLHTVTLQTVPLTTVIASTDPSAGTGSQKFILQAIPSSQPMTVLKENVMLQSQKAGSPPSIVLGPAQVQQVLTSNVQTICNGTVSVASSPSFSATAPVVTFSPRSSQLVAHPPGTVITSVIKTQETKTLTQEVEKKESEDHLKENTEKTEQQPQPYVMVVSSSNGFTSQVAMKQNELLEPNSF

Which binding signal (ELK1) does the source give for GATCTA here?
The binding signal was 1.12 fold enrichment (6-mer frequency, TF over GST control).

And the binding signal (ELF1)?
The binding signal was 1.03 fold enrichment (6-mer frequency, TF over GST control).

What about the binding signal (SPIB) of the same sequence?
Its binding signal is 1.06 fold enrichment (6-mer frequency, TF over GST control).

And the binding signal (ELK3)?
Its binding signal is 1.12 fold enrichment (6-mer frequency, TF over GST control).

And the binding signal (SPIC)?
Its binding signal is 1.01 fold enrichment (6-mer frequency, TF over GST control).

And the binding signal (ELF4)?
The binding signal was 1.04 fold enrichment (6-mer frequency, TF over GST control).

And the binding signal (ELK4)?
The binding signal was 1.05 fold enrichment (6-mer frequency, TF over GST control).

And the binding signal (ELF3)?
The binding signal was 1.07 fold enrichment (6-mer frequency, TF over GST control).

And the binding signal (ERF)?
Its binding signal is 1.04 fold enrichment (6-mer frequency, TF over GST control).

What about the binding signal (ETV3L) of the same sequence?
Its binding signal is 1.03 fold enrichment (6-mer frequency, TF over GST control).

What about the binding signal (ETS2) of the same sequence?
The binding signal was 1.04 fold enrichment (6-mer frequency, TF over GST control).

And the binding signal (SPDEF)?
Its binding signal is 1.1 fold enrichment (6-mer frequency, TF over GST control).

What about the binding signal (ETV7) of the same sequence?
The binding signal was 1.1 fold enrichment (6-mer frequency, TF over GST control).

And the binding signal (ETV3)?
Its binding signal is 1.04 fold enrichment (6-mer frequency, TF over GST control).
